In PubChem BioAssay (NCATS):
Records with an inconclusive call do not appear. Active and inactive are the calls of the source. Unless noted, calls come from the whole dose curve; as a rule, active = well fitted curve in the direction sought with a large enough effect; inconclusive = small, poorly fitted or top-dose-only effect, or another doubt; inactive = no such curve, though single readings can be large; an effect the other way counts as inactive or inconclusive.

Legend:
[1] = AP1 Signaling Pathway (AID 357; active = well fitted curve in either direction with a large enough effect, not every such curve was filed as active; note: % is set by controls: 0 for no effect and ±100 for the full control effect); conditions: ME-180 AP-1-bla reporter, EGF-induced, beta-lactamase ratio, 5 h; at 7.69 µM (top of the series) unless noted
How it was run: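 First, ME-180 AP-1-bla cells were cultured overnight at 37 °C in low-serum Opti-MEM. Next, titrated compounds with EC50 EGF were incubated 5 hours. Finally, CCF4 was added for 2.5 hours and the 460/530 nm ratio recorded.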

[2] = molecular target: Cytochrome P450 1A2 (Homo sapiens) (UniProt P05177); experiment: p450-cyp1a2 (AID 410; calls by dose curve; note: potency is the fitted concentration of half-maximal effect)
How it was run: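 Luminescent demethylation readout: Luciferin-ME (100uM, equal to Km) turned over by 20nM CYP1A2 for 60 min at room temperature after NADPH regeneration addition, following 10 min compound preincubation. Normalization used 57 uM furafylline as full inhibition.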

[3] = Stat Signaling Pathway (AID 446; active = well fitted curve in either direction with a large enough effect, not every such curve was filed as active;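 note: ME-180 cervical cancer cells given 40 pM IL-6 alongside compound; SIE-controlled beta-lactamase reporter measured as 460/530 nm FRET emission ratio; % is set by controls: 0 for no effect and ±100 for the full control effect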); conditions: ME-180 SIE beta-lactamase reporter, IL-6 stimulated, 5 h; at 7.69 µM (top of the series) unless noted
How it was run: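 Emission at 460 and 530 nm (excitation 405 nm) reports SIE-controlled beta-lactamase in ME-180 cells. Cells received compound with 40 pM IL-6 for 5 hrs at 37 C; data scaled between 300 pM IL-6 and 125 nM JAK-inhibitor controls.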

[4] = molecular target: Glucocorticoid receptor (Homo sapiens) (UniProt P04150); experiment: GR-GFP Redistribution (AID 450;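 active = compounds whose dose series gives a full or clear partial fitted curve of increased nuclear translocation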; note: potency is the fitted concentration of half-maximal effect); conditions: U2OS GR-GFP nuclear translocation, laser cytometry, 2 h
[5] = molecular target: Glucocorticoid receptor (Homo sapiens) (UniProt P04150); experiment: GR-EFC Redistribution (AID 451; calls by dose curve; note: potency is the fitted concentration of half-maximal effect); conditions: CHO-K1 GR-EFC translocation, beta-gal luminescence, 2 h
How it was run: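 CHO-K1 cells expressing nuclear EA and GR-ED fragments of b-gal; compounds titrated up to 46 uM final, 2 h at 37 C. GR nuclear translocation read as complemented b-gal luminescence after 1 h RT detection.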

[6] = molecular target: Mitogen-activated protein kinase 10 (Mus musculus) (UniProt Q61831); experiment: JNK3 AlphaScreen Assay (AID 530; active = well fitted curve in either direction with a large enough effect, not every such curve was filed as active;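 note: kinase came from lysate of stimulated human HepG2 cells; signal reports phosphorylation of biotinylated GST-cJun 1-79 at Ser73 with 10 µM ATP; % is set by controls: 0 for no effect and ±100 for the full control effect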)
How it was run: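 Activity was read by AlphaScreen after JNK3-containing HepG2 lysate (cytokine pre-activated) phosphorylated biotinylated GST-cJun with 10 uM ATP at room temperature. Phospho-Ser73 cJun antibody with Protein-A acceptor beads provided detection.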

[7] = molecular target: 3',5'-cyclic-AMP phosphodiesterase 4B (Homo sapiens) (UniProt Q07343); experiment: qHTS Assay for Inhibitors of PDE-IV (AID 607; active = well fitted activation curve with a large enough effect in the main read-out, with a control signal flat, not every such curve was filed as active; note: % of control where 0% means no effect)
How it was run: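 The readout is membrane depolarisation from a cAMP-sensing CNG channel, detected with a potential dye at ex 535/em 590. Cells were HEK293-derived (endogenous PDE-IV) at 1000 cells/well, titrated up to 22.9 uM final.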

[8] = qHTS Assay for Lipid Storage Modulators (AID 1519; calls by dose curve; note: potency is the fitted concentration of half-maximal effect); conditions: Drosophila S3 cells, BODIPY lipid droplet/cell ratio, laser cytometry, cells loaded with oleic acid; for activity change, negative = inhibition: at 57.5 µM (top of the series)
How it was run: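 Cells seeded at 5,000 per well were treated with compounds over a concentration series and loaded with oleic acid (400 uM, as added). Lipid droplet fluorescence (488 nm excitation, 500-530 nm channel) was read by laser-scanning cytometry and normalized to 20 uM Triacsin C.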

[9] = molecular target: Dual specificity protein kinase CLK4 (Homo sapiens) (UniProt Q9HAZ1); experiment: qHTS Assay for Inhibitors of CDC-like Kinase 4 (ADP-Glo Assay) (AID 1771); note: nearly all actives have a fitted effect of over 70% in size; note: potency is the fitted concentration of half-maximal effect
How it was run: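 ADP production was read by ADP-Glo luminescence after residual ATP depletion, following 1 h room-temperature reaction of 25 nM Clk4, 1 uM ATP and 100 uM RS peptide with MgCl2, EGTA, DTT and Triton X-100.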

[10] = molecular target: Dual specificity protein kinase CLK4 (Homo sapiens) (UniProt Q9HAZ1); experiment: qHTS Assay for Inhibitors of CDC-like Kinase 4 (ADP-FP Assay) (AID 1795); note: nearly all actives have a fitted effect of over 60% in size; note: potency is the fitted concentration of half-maximal effect
How it was run: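 FP readout: Orange Transcreener ADP2 tracer (4 nM) plus ADP antibody, read after 30 min at room temperature. Kinase step: 6.25 nM Clk4, 100 uM RS peptide, 1 uM ATP, pH 7.5, 1 h.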

[11] = molecular target: Ubiquitin carboxyl-terminal hydrolase 1 (Homo sapiens) (UniProt O94782); experiment: Inhibitors of USP1/UAF1: Pilot qHTS (AID 504865); note: nearly all actives have a fitted effect of over 35% in size; note: potency is the fitted concentration of half-maximal effect
How it was run: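 1nM USP1/UAF1 + cpd, 15 min RT; start w/ Ub-Rho 150nM final; kinetic FL 480/540 nm, 6 reads q60 s. Buffer 50mM HEPES pH 7.8, 0.5mM EDTA, 1mM TCEP, 0.01% Tween-20, 0.1 mg/ml BSA.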

[12] = Primary qHTS for small molecule stabilizers of the endoplasmic reticulum resident proteome: Secreted ER Calcium Modulated Protein (SERCaMP) assay (AID 1508630); note: % is set by controls: 0 for no effect and ±100 for the full control effect
How it was run: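 The SH-SY5Y reporter protocol was run at 3 concentrations up to 38.3 uM (primary) or 11 concentrations (follow-up): 16 h compound, 100 nM thapsigargin for 4 h, then extracellular luciferase luminescence.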

[13] = molecular target: Lysosomal acid glucosylceramidase (Homo sapiens) (UniProt P04062); experiment: Glucocerebrosidase-p2 (AID 348; in the data active = potency below about 10 µM; note: potency is the fitted concentration of half-maximal effect); conditions: purified GBA, blue fluorogenic substrate, 40 min
How it was run: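 Normal human glucocerebrosidase (0.2 nM) with blue fluorogenic substrate (80 uM final) in citrate/phosphate pH 5.9 with 10mM sodium taurocholate, 0.01% tween-20; 40 min RT, NaOH/glycine stop; fluorescence Ex 365/Em 440; AC50 from a titration from 0.6 nM upwards.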

[14] = NFAT Signaling Pathway (AID 444; active = well fitted curve in either direction with a large enough effect, not every such curve was filed as active); conditions: Jurkat NFAT-bla M1, carbachol, beta-lactamase ratio, 5 h; at 7.69 µM (top of the series) unless noted
How it was run: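 Jurkat cells with NFAT-driven β-lactamase reporter and co-expressed M1 receptor, stimulated with carbachol (final 1 uM, ~EC50), compound titration, 5 h at 37 °C. CCF4 loaded 1 h at RT; 460/530 nm ratio gave %activity and AC50.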

[15] = qHTS Assay for Identification of Small Molecule Agonists for Hypoxia Response Element Signaling Pathway (AID 914; active = well fitted activation curve with a large enough effect in the signal ratio, with a control signal flat, not every such curve was filed as active; the % refers to the signal ratio; note: % of control where 0% means no effect); conditions: ME-180 HRE-bla reporter, beta-lactamase ratio, CoCl2, 17 h; activation: stronger effect = higher value
How it was run: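 ME-180 cells carrying an HRE-driven beta-lactamase reporter were treated with compounds in a titration series plus an EC50 level of CoCl2 for 17 h at 37 degrees Celsius; CCF4 readout as the 460nm/530nm ratio gave AC50 values.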

[16] = molecular target: Cytochrome P450 3A4 (Homo sapiens) (UniProt P08684); experiment: qHTS Assay for Activators of Cytochrome P450 3A4 (AID 885); note: nearly all actives have a fitted effect of over 65% in size
How it was run: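 Activators are scored by enhanced luminescence from CYP3A4 conversion of luciferin-PPXE (25uM, equal to KM) to luciferin, after 60 min at RT with an NADPH-regenerating system.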

[17] = molecular target: Cytochrome P450 3A4 (Homo sapiens) (UniProt P08684); experiment: qHTS Assay for Inhibitors and Substrates of Cytochrome P450 3A4 (AID 884); note: potency is the fitted concentration of half-maximal effect; nearly all actives have a fitted effect of over 50% in size
How it was run: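 Luminescent readout of luciferin produced by CYP3A4 (20 nM) dealkylation of Luciferin-PPXE, 25 uM (its KM). NADPH-driven reaction ran 60 min at RT after 10 min compound preincubation; data scaled to 57 uM ketoconazole as 100% inhibition.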

[18] = measured here: cell count channel max response
[19] = measured here: lipid channel max response

Cytochrome P450 3A4 (Homo sapiens), sequence (P08684 whole entry, looked up): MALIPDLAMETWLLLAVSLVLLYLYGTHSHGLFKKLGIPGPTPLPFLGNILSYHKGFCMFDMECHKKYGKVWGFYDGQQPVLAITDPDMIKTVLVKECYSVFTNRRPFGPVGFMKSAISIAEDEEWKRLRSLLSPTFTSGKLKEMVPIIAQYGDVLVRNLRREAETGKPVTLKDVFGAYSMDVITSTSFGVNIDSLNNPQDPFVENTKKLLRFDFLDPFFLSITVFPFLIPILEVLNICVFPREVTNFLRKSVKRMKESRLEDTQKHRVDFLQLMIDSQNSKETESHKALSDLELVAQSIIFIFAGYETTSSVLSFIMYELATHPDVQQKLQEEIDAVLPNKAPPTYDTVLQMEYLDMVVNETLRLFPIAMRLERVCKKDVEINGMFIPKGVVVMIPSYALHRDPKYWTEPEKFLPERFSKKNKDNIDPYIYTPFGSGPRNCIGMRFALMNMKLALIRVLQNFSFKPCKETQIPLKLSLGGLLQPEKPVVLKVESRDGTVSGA
Lysosomal acid glucosylceramidase (Homo sapiens), sequence (P04062 whole entry, looked up): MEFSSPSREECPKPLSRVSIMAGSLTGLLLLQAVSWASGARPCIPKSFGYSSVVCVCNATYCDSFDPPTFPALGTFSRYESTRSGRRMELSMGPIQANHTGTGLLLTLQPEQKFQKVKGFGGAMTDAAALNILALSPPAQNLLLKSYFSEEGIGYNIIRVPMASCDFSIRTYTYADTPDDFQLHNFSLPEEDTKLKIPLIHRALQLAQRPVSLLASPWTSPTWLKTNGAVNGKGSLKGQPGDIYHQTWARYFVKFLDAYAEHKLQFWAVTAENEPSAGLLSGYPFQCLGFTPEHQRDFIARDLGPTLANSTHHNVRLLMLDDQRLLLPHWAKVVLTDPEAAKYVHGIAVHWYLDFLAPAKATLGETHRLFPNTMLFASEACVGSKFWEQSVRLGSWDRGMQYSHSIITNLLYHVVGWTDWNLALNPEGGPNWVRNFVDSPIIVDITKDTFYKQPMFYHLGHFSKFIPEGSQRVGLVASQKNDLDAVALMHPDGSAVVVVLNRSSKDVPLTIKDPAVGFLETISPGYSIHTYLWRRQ
Ubiquitin carboxyl-terminal hydrolase 1 (Homo sapiens), sequence (O94782 whole entry, looked up): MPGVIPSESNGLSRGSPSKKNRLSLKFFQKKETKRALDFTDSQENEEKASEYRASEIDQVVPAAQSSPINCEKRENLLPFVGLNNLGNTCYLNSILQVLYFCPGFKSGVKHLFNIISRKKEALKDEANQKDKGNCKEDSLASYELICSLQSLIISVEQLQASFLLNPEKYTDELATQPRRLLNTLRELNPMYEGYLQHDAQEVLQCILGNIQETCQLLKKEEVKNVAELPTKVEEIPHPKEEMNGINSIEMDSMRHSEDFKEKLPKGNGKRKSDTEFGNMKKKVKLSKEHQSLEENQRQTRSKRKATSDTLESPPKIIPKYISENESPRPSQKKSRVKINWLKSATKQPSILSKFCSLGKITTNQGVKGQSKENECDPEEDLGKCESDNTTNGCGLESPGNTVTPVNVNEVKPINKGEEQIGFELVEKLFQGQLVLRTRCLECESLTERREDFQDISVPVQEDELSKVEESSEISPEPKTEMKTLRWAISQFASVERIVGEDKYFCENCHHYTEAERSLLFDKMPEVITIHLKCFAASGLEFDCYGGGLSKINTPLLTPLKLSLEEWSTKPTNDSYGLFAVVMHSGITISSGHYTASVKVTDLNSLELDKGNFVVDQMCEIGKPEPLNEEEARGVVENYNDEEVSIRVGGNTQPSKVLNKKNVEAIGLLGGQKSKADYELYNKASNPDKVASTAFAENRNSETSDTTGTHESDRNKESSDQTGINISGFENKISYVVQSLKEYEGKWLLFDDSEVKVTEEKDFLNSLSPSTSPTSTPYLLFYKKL
Dual specificity protein kinase CLK4 (Homo sapiens), sequence (Q9HAZ1 whole entry, looked up): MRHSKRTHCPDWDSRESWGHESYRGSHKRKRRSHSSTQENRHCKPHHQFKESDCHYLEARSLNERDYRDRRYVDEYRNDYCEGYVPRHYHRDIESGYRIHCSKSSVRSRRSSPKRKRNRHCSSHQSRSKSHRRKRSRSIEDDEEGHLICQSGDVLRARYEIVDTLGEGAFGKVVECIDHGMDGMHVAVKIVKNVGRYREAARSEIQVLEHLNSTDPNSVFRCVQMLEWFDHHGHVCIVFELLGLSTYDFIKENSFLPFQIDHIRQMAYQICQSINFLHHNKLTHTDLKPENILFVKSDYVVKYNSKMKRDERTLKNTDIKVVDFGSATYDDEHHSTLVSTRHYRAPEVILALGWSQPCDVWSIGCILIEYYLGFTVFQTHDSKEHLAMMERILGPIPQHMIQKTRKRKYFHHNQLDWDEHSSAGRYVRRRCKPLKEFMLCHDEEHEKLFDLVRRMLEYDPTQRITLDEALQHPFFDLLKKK
3',5'-cyclic-AMP phosphodiesterase 4B (Homo sapiens), sequence (Q07343 whole entry, looked up): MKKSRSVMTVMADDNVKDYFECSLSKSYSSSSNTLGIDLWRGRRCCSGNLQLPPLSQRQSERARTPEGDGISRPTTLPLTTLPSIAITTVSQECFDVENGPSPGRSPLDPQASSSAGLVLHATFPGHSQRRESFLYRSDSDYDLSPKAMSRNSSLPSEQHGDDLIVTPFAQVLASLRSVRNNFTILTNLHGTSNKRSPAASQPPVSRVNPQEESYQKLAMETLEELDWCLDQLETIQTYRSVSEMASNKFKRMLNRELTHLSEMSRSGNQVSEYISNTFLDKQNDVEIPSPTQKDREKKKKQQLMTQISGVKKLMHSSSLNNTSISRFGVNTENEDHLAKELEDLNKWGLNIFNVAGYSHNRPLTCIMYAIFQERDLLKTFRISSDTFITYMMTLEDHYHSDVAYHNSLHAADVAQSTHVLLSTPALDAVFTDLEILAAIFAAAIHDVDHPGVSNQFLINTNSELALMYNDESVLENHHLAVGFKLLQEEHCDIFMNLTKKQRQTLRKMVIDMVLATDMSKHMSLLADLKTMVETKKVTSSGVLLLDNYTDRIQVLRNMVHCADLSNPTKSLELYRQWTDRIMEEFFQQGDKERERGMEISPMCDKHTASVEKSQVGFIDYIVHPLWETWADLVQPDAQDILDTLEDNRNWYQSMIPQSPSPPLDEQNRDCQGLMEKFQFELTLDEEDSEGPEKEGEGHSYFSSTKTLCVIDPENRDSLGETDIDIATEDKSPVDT
Cytochrome P450 1A2 (Homo sapiens), sequence (P05177 whole entry, looked up): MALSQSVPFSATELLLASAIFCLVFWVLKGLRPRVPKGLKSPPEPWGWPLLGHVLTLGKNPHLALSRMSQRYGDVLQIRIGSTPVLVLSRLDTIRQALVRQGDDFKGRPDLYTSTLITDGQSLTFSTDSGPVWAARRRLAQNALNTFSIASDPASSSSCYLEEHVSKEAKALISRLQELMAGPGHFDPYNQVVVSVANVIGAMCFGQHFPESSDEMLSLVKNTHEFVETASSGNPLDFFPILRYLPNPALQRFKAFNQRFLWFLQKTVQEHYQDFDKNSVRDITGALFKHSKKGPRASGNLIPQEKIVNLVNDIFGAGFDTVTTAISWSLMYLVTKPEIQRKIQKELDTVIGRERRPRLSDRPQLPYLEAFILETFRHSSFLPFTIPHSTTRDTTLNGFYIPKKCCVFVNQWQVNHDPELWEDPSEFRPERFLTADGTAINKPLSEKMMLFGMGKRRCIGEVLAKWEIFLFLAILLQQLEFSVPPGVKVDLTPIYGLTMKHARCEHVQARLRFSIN
Glucocorticoid receptor (Homo sapiens), sequence (P04150 whole entry, looked up, the tested form may be a part): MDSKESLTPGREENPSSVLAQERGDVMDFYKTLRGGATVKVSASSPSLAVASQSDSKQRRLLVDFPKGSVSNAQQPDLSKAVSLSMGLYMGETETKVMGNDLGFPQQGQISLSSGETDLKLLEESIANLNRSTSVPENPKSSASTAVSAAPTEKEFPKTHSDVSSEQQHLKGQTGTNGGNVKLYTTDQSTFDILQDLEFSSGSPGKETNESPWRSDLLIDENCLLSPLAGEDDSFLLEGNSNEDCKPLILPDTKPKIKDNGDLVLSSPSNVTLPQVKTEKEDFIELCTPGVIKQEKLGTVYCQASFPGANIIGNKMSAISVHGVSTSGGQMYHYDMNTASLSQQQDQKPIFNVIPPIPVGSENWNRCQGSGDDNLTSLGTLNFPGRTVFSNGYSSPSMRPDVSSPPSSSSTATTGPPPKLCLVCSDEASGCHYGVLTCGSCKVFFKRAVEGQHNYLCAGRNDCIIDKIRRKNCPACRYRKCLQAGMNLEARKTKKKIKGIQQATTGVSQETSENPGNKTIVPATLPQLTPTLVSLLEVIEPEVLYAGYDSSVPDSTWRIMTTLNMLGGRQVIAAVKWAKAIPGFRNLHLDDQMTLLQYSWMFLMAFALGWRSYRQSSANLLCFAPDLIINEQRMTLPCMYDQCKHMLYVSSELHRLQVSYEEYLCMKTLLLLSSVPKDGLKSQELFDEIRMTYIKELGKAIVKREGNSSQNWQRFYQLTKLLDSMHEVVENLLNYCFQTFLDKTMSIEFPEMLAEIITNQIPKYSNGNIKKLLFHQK

Structure (SMILES)	activity change, negative = inhibition [1]	Potency [2]	activity, negative = inhibition [3]	Potency [4]	Potency [5]	outcome [6]	Potency [7]	activity change, negative = inhibition [8]	max response [8, 18]	max response [8, 19]	Potency [9]	Potency [10]	Potency [11]	Potency [12]	Potency [13]	activity change, negative = inhibition [14]	Potency [8]	activation [15]	Potency [16]	Potency [17]
CN1CCN(c2ncc3ncc(=O)n(C[C@H]4CCCO4)c3n2)CC1	-9.63% (inactive)	10 µM (active)	-20.2% (inactive)	> 9.22 µM (inactive)	> 46 µM (inactive)	inactive	inactive	6.86% (inactive)	7.9%	13.9%	inactive	inactive	inactive	inactive	–	–	–	–	–	–
COc1ccc(Oc2ncc3nc(-c4ccc(Cl)cc4)c(=O)n(C[C@H]4CCCO4)c3n2)cc1	-19.3% (inactive)	–	-13.9% (inactive)	> 9.22 µM (inactive)	> 46 µM (inactive)	inactive	inactive	–	-25.3%	-85.4%	inactive	inactive	–	inactive	> 11.4 µM (inactive)	-18.6% (inactive)	28.2 µM (active)	–	–	–
Clc1ccccc1-c1nccc(NCc2cccs2)n1	15.2% (inactive)	–	1.89% (inactive)	> 46 µM (inactive)	> 46 µM (inactive)	inactive	–	7.3% (inactive)	8.1%	18.5%	inactive	inactive	28.2 µM (active)	inactive	–	0.38% (inactive)	–	–	–	–
Cc1noc(C)c1-c1ccc2ncnc(NC3CCNCC3)c2c1	17.3% (inactive)	31.6 µM (active)	10.3% (inactive)	> 46 µM (inactive)	> 46 µM (inactive)	inactive	inactive	2.83% (inactive)	3.61%	2.68%	25.1 µM (active)	–	inactive	inactive	> 11.4 µM (inactive)	-27.4% (inactive)	–	–	–	–
CCNc1ncc2nc(-c3cn(C)c4ccccc34)c(=O)n(-c3ccc(OC)cc3)c2n1	-24.5% (inactive)	–	-5.46% (inactive)	> 9.22 µM (inactive)	> 46 µM (inactive)	inactive	–	5.38% (inactive)	20.6%	23%	inactive	inactive	inactive	inactive	> 11.4 µM (inactive)	-8.46% (inactive)	–	-6.54% (inactive)	–	–
CCNc1ncc2nc(-c3cc(F)cc(F)c3)c(=O)n(C[C@H]3CCCO3)c2n1	7.28% (inactive)	3.16 µM (active)	-1.58% (inactive)	–	> 46 µM (inactive)	inactive	inactive	6.72% (inactive)	13.4%	19%	inactive	inactive	inactive	inactive	> 11.4 µM (inactive)	8.04% (inactive)	–	–	inactive	–
Cc1nc2cnc(N3CCN(C)CC3)nc2n(CCC#N)c1=O	9.68% (inactive)	12.6 µM (active)	-9.15% (inactive)	> 9.22 µM (inactive)	> 46 µM (inactive)	inactive	inactive	4.33% (inactive)	7.54%	9.36%	inactive	–	inactive	inactive	> 11.4 µM (inactive)	-13.7% (inactive)	–	–	–	–
c1ccc(CNc2cc(-c3cccnc3)ncn2)cc1	1.27% (inactive)	–	14.9% (inactive)	> 46 µM (inactive)	> 46 µM (inactive)	inactive	–	7.56% (inactive)	11.5%	21.7%	4.47 µM (active)	5.01 µM (active)	–	inactive	> 11.4 µM (inactive)	15.4% (inactive)	–	–	–	–
COc1cccc(Nc2ncc3nc(C)c(=O)n(Cc4cccs4)c3n2)c1	–	2.51 µM (active)	-12.1% (inactive)	> 9.22 µM (inactive)	> 46 µM (inactive)	inactive	–	-16.2% (inactive)	12.9%	-8.07%	inactive	inactive	inactive	inactive	> 11.4 µM (inactive)	-29.6% (inactive)	–	–	inactive	3.98 µM (active)
COc1ccc(Oc2ncc3nc(C)c(=O)n(Cc4cccc(OC)c4)c3n2)cc1	-16% (inactive)	–	-8.96% (inactive)	> 9.22 µM (inactive)	> 46 µM (inactive)	inactive	–	4.03% (inactive)	6.56%	8.3%	inactive	inactive	inactive	inactive	> 11.4 µM (inactive)	6.92% (inactive)	–	–	–	–
COCCn1c(=O)cnc2cnc(Nc3cccc(OC)c3)nc21	–	0.794 µM (active)	–	> 9.22 µM (inactive)	–	inactive	inactive	-15.5% (inactive)	-13.4%	-29.7%	1.78 µM (active)	1.26 µM (active)	inactive	inactive	> 11.4 µM (inactive)	-0.925% (inactive)	–	–	inactive	–
